aSyn 5UTR act = Activators via SNCA 5'UTR binding, MLPCN; alpha-synuclein 5'UTR reporter, activators screen; activity score, % (tested at 7.5 µM), hits read low; actives 7.1% (n = 300,000); AID 1814; in the data active = activity score below about -60%
Numbers without * were called inactive. A selection follows.

SMILES	aSyn 5UTR act
O=C(Nc1cccc([N+](=O)[O-])c1)Nc1cccs1	-110.3*
O=C(CC1CCCC1)Nc1ccc2c(c1)CCC2	-112.4*
O=C(Nc1cc([N+](=O)[O-])ccc1F)c1cccs1	-70.3*
Cc1nc2oc(C(=O)c3ccccc3)c(N)c2c2c1COC(C)(C)C2	-83.1*
CN(C)C(=O)c1cc(C(=O)c2ccc(C(F)(F)F)cc2F)c[nH]1	-68.2*
O=C(Nc1ccccn1)Nc1ccccc1[N+](=O)[O-]	-90.9*
CCN(CC)c1ccc(CNc2ccc(Br)cn2)cc1	-102.7*
C/C(=N\N=C\c1ccccc1)c1nnn(-c2nonc2N)c1C	-82.3*
O=C(c1cc2ccccc2oc1=O)N(Cc1ccccc1)C1CCS(=O)(=O)C1 (configuration not stated)	-88.4*
CCOc1ccc(Nc2ncnc3c2nnn3Cc2ccccc2)cc1	-79.2*
CCCCCC(=O)N/N=C(\C)c1ccccn1	66.6
[N-]=[N+]=CC(=O)C(O)(c1ccccc1)C(Cl)c1ccccc1 (configuration not stated)	47.0
Nc1ccc2nc(-c3ccccc3)cnc2c1	-76.2*
C=CCSc1ncc(-c2ccccc2)cn1	-159.7*
Cc1cc(-c2nnc(-c3cccc(Cl)c3)o2)no1	-170.8*
C/C(=N\NC(=O)c1c(Br)c(C)nn1C)c1ccc(NC(=O)c2ccoc2C)cc1	-106.1*
Cc1cc(NC(=O)Nc2ccc3c(ccn3C)c2)sn1	-120.8*
Cc1cc(C)c2nc(-n3nc(C)cc3N)cc(C)c2c1	-162.1*
Cc1cc(O)c(NC(=O)c2ccc(Br)o2)cc1C	-178.4*
CCC(Sc1nc2n[nH]c(C)c2c(=N)n1-c1cccc(Cl)c1C)C(=O)N(CC)CC (configuration not stated)	50.8
O=C(/C=C/c1ccc(Cl)cc1Cl)Nc1ccncc1	-279.5*
O=C(Nc1cccc(-c2cnc3ccccc3n2)c1)c1ccco1	-80.0*
Clc1ccc(-c2nnc(CCc3ccccc3)o2)c(Cl)c1	-155.4*
O=C(Nc1nnc(-c2ccccc2)s1)c1ccc(F)cc1	-89.4*
O=C(/C=C/c1ccccc1)c1ccccn1	-134.9*
SMILES	aSyn 5UTR act
Cc1cc(N/N=C/c2ccccc2Br)nc2ccccc12	-195.8*
CC(=O)Nc1ccccc1NC(=O)C/C(C)=N/NC(=O)c1ccccn1	-113.5*
Cc1scc(C(=O)N/N=C/c2ccc([N+](=O)[O-])o2)c1C	84.8
CCSc1nnc(NC(=O)NC2CCCCC2)s1	-64.1*
O=c1nc(/C=C/c2ccc(-c3ccc(F)cc3)o2)cc(C(F)(F)F)[nH]1	-62.5*
N/C(=N/OC(=O)c1ccc(Cl)cc1)c1ncc([N+](=O)[O-])s1	-78.3*
Clc1ccc(-c2nnc(-c3ccco3)o2)cc1	-203.1*
CC(C)(C)NC(=S)N/N=C\c1ccc(-c2ccc([N+](=O)[O-])cc2)o1	-78.9*
Cc1cc(O)cc2c1C(=O)/C(=C/c1ccco1)O2	-116.2*
Cc1ccc(-n2ncc3c(SCC(N)=O)ncnc32)cc1C	-118.5*
CCN(CC)c1nc(C#N)cc(-c2ccc(OC)cc2)n1	-68.8*
COc1cccc(NC(=O)Nc2nc(SC)ns2)c1	-151.1*
COc1ccc(-c2ccc(-c3nnn(CC(C)=O)n3)cc2)cc1	-188.6*
CCCn1cnc2c(cnn2-c2ccc(F)cc2)c1=O	-115.1*
O=[N+]([O-])c1ccccc1/C=N/N1CCN(c2ccccn2)CC1	-78.8*
CC(/C=C/c1ccccc1)=N/NC(=O)c1cnccn1	-119.6*
CNc1nc(-c2ccc3c(c2)CCN3C(=O)c2ccccc2C)cs1	-88.0*
CC/C(=N\Nc1nncc2ccccc12)c1ccc(F)cc1	-189.9*
CC(=O)Nc1ccc(C#Cc2ccc(NC(C)=O)cc2)cc1	73.7
COc1ccc(NC(=O)c2ccccc2F)cc1Cl	-156.2*
CC(C)c1ccc(NC(=S)NNC(=O)c2cccs2)cc1	-95.3*
c1ccc(-c2nnc(CN3CCCCC3)o2)cc1	-73.7*
Cc1ccc(/C=C(\C#N)c2nc3ccccc3[nH]2)s1	-228.6*
N=c1n(CCN2CCOCC2)c2ccccc2n1CC(=O)c1ccc(Cl)c(Cl)c1	-66.0*
Cc1ccc(NC(=O)C2COc3ccccc3O2)cc1 (configuration not stated)	-153.6*
SMILES	aSyn 5UTR act
O=C1c2ccccc2C(=O)C1c1ccc(O)cc1	-87.5*
O=C(Nc1cc2c(ccc3ccccc32)oc1=O)C1CCCCC1	-62.2*
C=CCn1c(=S)[nH]c2cc(-c3ccccc3)sc2c1=O	-76.9*
COc1cc(/C=C2\OC(=O)c3c(OC)cccc32)ccc1O	-172.2*
O=C(CSc1ncnc2ccccc12)c1ccc2c(c1)OCCO2	-346.4*
O=C1CCCC(O)=C1C=Nc1ccc2c(c1)oc1ccccc12	-168.5*
CC(=O)N1N=C(c2ccc(C)cc2)OC1c1cccnc1 (configuration not stated)	-75.2*
COc1ccc(C2=NN(c3ccccc3)C(c3ccc(OC)c(OC)c3)C2)cc1 (configuration not stated)	-75.5*
COc1ccc(/C=C/C(=O)O/N=C(\N)c2ccccc2)cc1OC	-138.4*
CC(=O)c1sc(NC(=O)c2ccc(Br)o2)nc1C	-76.5*
O=C(Nc1ccc2[nH]ccc2c1)c1cccs1	-105.2*
Cc1cccc(NC(=O)c2ccc3nccnc3c2)n1	-75.9*
COc1ccc2nc(NC(=O)c3ccc4ncsc4c3)sc2c1	-133.7*
NCCNC(=O)c1c(NC(=O)c2ccccc2)sc2c1CCCC2	-124.6*
N#C/C(=C/c1ccccc1[N+](=O)[O-])c1nc(C2CC2)cs1	-301.0*
N#Cc1ccc(-c2ccc(OCC3CNC(=O)O3)cc2)cc1 (configuration not stated)	-74.7*
S=c1[nH]nc(COc2ccccc2)n1/N=C/C(Cl)=C/c1ccccc1	-128.5*
COc1ccc(-n2cc(-c3ccccc3)[nH]c2=S)c(OC)c1	-74.9*
Cn1cc(C(=O)N/N=C/c2cccs2)c2ccccc21	-181.0*
COc1cc2c(cc1OC)-c1cc(NC3CCCCCCC3)nc(=O)n1CC2	70.0
COc1ccc(-c2cc(-c3ccc(OC)cc3)[nH]n2)cc1	-155.1*
Cc1ccccc1-n1nc(C)c2c(C(=O)NN)cc(-c3ccncc3)nc21	56.5
N#Cc1ccccc1NC(=O)COc1ccc2c(c1)OCO2	-130.1*
CC(C)c1cc(C(=O)Nc2cc(Br)ccc2O)no1	-290.8*
Cc1noc(C)c1C(=O)Nc1nc2ccc(S(C)(=O)=O)cc2s1	-70.1*
SMILES	aSyn 5UTR act
O=C(Nc1nnc(-c2ccc3c(c2)OCCO3)o1)C1CCCCC1	-88.3*
O=C(CSc1ccccc1)Nc1ccc2sccc2c1	-77.9*
Cc1cc2nc(-c3ccc(SCC(=O)N4CCc5ccccc54)nc3)[nH]c2cc1C	-220.3*
Cc1ccc(-c2nc(NC(=O)c3nn(C)cc3[N+](=O)[O-])sc2C)cc1	99.4
COc1ccc(/C(N)=N/OC(=O)C2CCCCC2)cc1OC	-86.3*
O=C(Nc1ccc2oc(-c3ccncc3)nc2c1)c1ccccc1F	-135.2*
COc1ccccc1-c1ccc(NC2CCCC2)nn1	-120.4*
c1ccc(-c2nnc(-c3ccccn3)s2)nc1	78.4
CCCCN(C(=O)NC(=O)Nc1nc2ccc(OC)cc2s1)S(C)(=O)=O	-82.9*
Cc1scc(C(=O)N/N=C/c2ccsc2)c1C	-161.7*
Oc1ccccc1/C=N/NC1=NCCCCC1	-160.8*
CCc1ccc(NC(=O)COc2ccc3c(c2)OCO3)cc1	-73.8*
Clc1ccc(-c2csc(N3CCOCC3)n2)cc1	-140.3*
COc1ccc(/C=C2\CCCC(C(=O)C(F)(F)F)=C2O)cc1OC	-69.1*
CCN(CC)c1ccc(NC(=S)NC(=O)C2CCC2)cc1	-63.6*

Screens: PubChem BioAssay, Broad Institute
